Experimental data: PubChem BioAssay (NCATS)
Results filed as inconclusive are left out. Unless noted, calls follow the shape of the dose curve; as a rule, active = well fitted curve in either direction with a large enough effect (not every such curve was filed as active); inconclusive = small, poorly fitted or top-dose-only effect, or another doubt; inactive = flat fitted curve, though single readings scatter.

Tests used:
[1] = AP1 Signaling Pathway (AID 357); conditions: ME-180 AP-1-bla reporter, EGF-induced, beta-lactamase ratio, 5 h; at 17.2 µM (top of the series) unless noted;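 also: ME-180 reporter cells stimulated with EGF at its EC50 level; % is scaled to controls: 0 for no effect and ±100 for the full control effect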
Procedure, shortened: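 Read-out was the 460nm/530nm emission ratio (excitation 405nm) after CCF4 loading for 2.5 hours at room temperature. Cells carried an AP-1-driven beta-lactamase reporter, were stimulated with EC50 EGF plus compound for 5 hours, and AC50 values came from titrations.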

[2] = Stat Signaling Pathway (AID 446); conditions: ME-180 SIE beta-lactamase reporter, IL-6 stimulated, 5 h; at 17.2 µM (top of the series) unless noted;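 also: ME-180 cervical cancer cells given 40 pM IL-6 alongside compound; SIE-controlled beta-lactamase reporter measured as 460/530 nm FRET emission ratio; % is scaled to controls: 0 for no effect and ±100 for the full control effect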
Procedure, shortened: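 ME-180 SIE-bla cells; overnight plating; cpd + IL-6 40 pM, 5 h, 37 C; LiveBLAzer 2.5 h RT; 460/530 nm emission ratio. Normalized to 300 pM IL-6 and 125 nM JAK inhibitor controls.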

[3] = target: Glucocorticoid receptor (Homo sapiens) (UniProt P04150); test: GR-GFP Redistribution (AID 450;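 active = compounds whose dose series gives a full or clear partial fitted curve of increased nuclear translocation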; also: potency is read from the fitted curve at half-maximal effect)
Sequence of Glucocorticoid receptor (Homo sapiens) (P04150 whole entry, looked up): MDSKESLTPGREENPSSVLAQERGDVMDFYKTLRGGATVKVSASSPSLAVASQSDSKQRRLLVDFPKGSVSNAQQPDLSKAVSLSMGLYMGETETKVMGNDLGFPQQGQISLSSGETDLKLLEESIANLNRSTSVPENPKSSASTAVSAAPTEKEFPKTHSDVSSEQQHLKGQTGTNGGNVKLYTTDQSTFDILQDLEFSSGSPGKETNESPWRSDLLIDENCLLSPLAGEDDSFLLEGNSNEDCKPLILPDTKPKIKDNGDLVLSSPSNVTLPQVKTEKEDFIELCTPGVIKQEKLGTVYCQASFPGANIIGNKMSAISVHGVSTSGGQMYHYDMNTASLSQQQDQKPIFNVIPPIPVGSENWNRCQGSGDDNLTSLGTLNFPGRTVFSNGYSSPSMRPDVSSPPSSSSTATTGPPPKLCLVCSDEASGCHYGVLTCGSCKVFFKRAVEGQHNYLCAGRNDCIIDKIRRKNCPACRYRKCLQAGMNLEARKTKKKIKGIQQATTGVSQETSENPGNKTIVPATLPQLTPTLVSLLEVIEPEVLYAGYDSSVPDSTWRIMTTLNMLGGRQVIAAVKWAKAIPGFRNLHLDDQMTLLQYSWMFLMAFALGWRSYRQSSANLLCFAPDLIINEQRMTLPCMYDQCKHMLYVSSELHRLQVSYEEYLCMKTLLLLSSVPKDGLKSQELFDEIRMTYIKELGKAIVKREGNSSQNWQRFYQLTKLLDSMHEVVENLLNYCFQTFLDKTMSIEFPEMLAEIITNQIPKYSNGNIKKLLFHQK

C=CCOC(=O)C(C#N)c1nc2ccccc2nc1N1CCN(c2ccccc2OCC)CC1 (stereo not given)
inactive: activity change, negative = inhibition [1] 9.88% | activity, negative = inhibition [2] 2.33% | Potency [3] > 20.6 µM

COc1ccc(Nc2cc(C)nc3ccccc23)cc1
inactive: activity change, negative = inhibition [1] 10.5% | activity, negative = inhibition [2] 5.77% | Potency [3] > 20.6 µM

Oc1c(C=Nc2cccnc2)sc2ccccc12
inactive: activity change, negative = inhibition [1] 8.1% | activity, negative = inhibition [2] -3.68% | Potency [3] > 20.6 µM

C=CC[N+](C)(C)CCCNC(=O)/C=N/O
inactive: activity change, negative = inhibition [1] 6.86% | activity, negative = inhibition [2] 4.74% | Potency [3] > 20.6 µM

CCOC(=O)c1[nH]c2ccc(Br)cc2c1NC(=O)CNC
inactive: activity change, negative = inhibition [1] 18.8% | activity, negative = inhibition [2] -1.05% | Potency [3] > 20.6 µM
